Inconclusive results are not listed. Calls of active or inactive are those of the source. Rule for the calls: active = hit-call score of the fitted dose curve at least 0.9, where 1 is the maximum; inconclusive = response in the unintended direction; inactive = score below 0.9.
What follows are compounds tested against human Vitamin D Receptor (VDR), VDR (gene 7421) (UniProt P11473) (assay: ATG_VDR_TRANS: Attagene TRANS-FACTORIAL HepG2 Assay for human Vitamin D Receptor (VDR) (AID 2283022)).
Procedure, shortened: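 Multiplexed TRANS reporter in HepG2; 24 h treatment; reporter mRNA by RT-PCR plus capillary electrophoresis; upregulation scored relative to DMSO.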

human Vitamin D Receptor (VDR), VDR (gene 7421), sequence (P11473 whole entry, looked up): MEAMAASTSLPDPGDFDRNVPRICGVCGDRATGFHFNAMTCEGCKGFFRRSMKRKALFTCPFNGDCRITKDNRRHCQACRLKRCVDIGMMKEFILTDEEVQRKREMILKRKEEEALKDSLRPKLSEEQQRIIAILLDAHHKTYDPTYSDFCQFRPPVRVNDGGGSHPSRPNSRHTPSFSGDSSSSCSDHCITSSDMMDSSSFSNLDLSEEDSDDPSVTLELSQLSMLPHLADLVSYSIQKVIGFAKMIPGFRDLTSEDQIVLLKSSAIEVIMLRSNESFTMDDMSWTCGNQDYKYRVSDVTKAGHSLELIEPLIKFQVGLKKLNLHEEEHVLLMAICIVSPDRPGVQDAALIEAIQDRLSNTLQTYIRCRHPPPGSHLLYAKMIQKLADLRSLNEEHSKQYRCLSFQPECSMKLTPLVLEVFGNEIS

outcome, inactive:
CN1[C@@H]2CC(OC(=O)[C@H](CO)c3ccccc3)C[C@H]1[C@@H]1O[C@@H]12 (stereo partly drawn), CC(C)=CCC/C(C)=C/COC=O, O=C1CCc2ccccc2O1, CCCCCCOC(=O)CCCCC, c1cc(C(c2ccc(OCC3CO3)cc2)c2ccc(OCC3CO3)cc2)ccc1OCC1CO1 (stereo not drawn), Cc1ccccc1C=O, Cc1ccc(C(=O)c2cc(O)c(O)c([N+](=O)[O-])c2)cc1, Nc1ccc(F)c([N+](=O)[O-])c1, CC(C)C1CCC(O)CC1 (stereo not drawn), CC(C)=CCCC(C)=CCCC(C)=CCO, CC(=O)OCCOC(C)=O, CCCC(=O)C(C)=O, CCN(CC)c1ccc(C(=C2C=CC(=[N+](CC)CC)C=C2)c2ccc(S(=O)(=O)O)cc2S(=O)(=O)[O-])cc1, CC(C)=CCC[C@H](C)CC=O, CC(C)(C)C(=O)c1ccccc1, COc1ccc(OC)c(OC)c1, Clc1ccc(Cl)c(Cl)c1Cl, CC(C=O)Cc1ccc(C(C)C)cc1 (stereo not drawn), O=C1O[C@@H]2[C@@H](O)[C@H](O)O[C@@H]2[C@H]1O, CC(C)(C)NC(N)=O, C=CCOc1nc(OCC=C)nc(OCC=C)n1, Nc1nc2ccc([N+](=O)[O-])cc2s1, O=C(O)c1cccc(C(F)(F)F)c1, CCCCCC(CO)CCC (stereo not drawn), CC(C)C[C@H]1C(=O)N2CCC[C@H]2[C@]2(O)O[C@](NC(=O)[C@@H]3C=C4c5cccc6[nH]c(Br)c(c56)C[C@H]4N(C)C3)(C(C)C)C(=O)N12, CCCCCCCCCCCCCCCC(=O)OC[C@H](O)[C@H]1OC(=O)C(O)=C1O, COC(=O)OC, O=[N+]([O-])c1ccc(Nc2ccc(Nc3ccccc3)c(S(=O)(=O)O)c2)c([N+](=O)[O-])c1, O=c1[nH]nnc2ccccc12, CCCCCCCCCCCCCC(=O)O, CNCCCC12CCC(c3ccccc31)c1ccccc12, O=S(=O)(O)c1cccc2c(S(=O)(=O)O)cccc12, NCCCCCCN, O=C(O)COCCN1CCN(C(c2ccccc2)c2ccc(Cl)cc2)CC1 (stereo not drawn), CCC(C)CCCC(C)(C)O (stereo not drawn), C=C[C@@H](C)CCC=C(C)C, C=CC(=O)NCOCC(C)C, CC(C)CCCCCCCOC(=O)c1ccc(C(=O)OCCCCCCCC(C)C)c(C(=O)OCCCCCCCC(C)C)c1

Reference: PubChem BioAssay (EPA / NIEHS)
